In the library only some 3.6% were active in any assay of this set; here they are far more common.
MITF TRPM1 HTS – MITF TRPM1 promoter activation in melanoma cells; 300,000 tested, 0.75% active; AID 588334; SK-MEL-5 TRPM1-promoter luciferase, 24 h; % of positive control, neutral wells = 0; activation, % at 12.5 µM;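 active = mean activation of at least 80% with every replicate also reaching 80%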
PHOSPHO1 block – PHOSPHO1 (human) inhibition | recombinant PHOSPHO1, absorbance phosphatase assay | inhibition, % at 13.3 µM | AID 1565 | 290,000 tested, 1.1% active; in the data active = inhibition above about 60%
APOBEC3A inh – inhibitors of human APOBEC3A DNA deaminase; inhibition, % at 20 µM; recombinant A3A, FAM/TAMRA ssDNA deamination fluorescence; 330,000 tested, 0.41% active; P31941;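 active = at least 40% inhibition at 20 µM here, with at most 30% in a related deaminase screen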
Target sequence (P31941 whole entry, looked up): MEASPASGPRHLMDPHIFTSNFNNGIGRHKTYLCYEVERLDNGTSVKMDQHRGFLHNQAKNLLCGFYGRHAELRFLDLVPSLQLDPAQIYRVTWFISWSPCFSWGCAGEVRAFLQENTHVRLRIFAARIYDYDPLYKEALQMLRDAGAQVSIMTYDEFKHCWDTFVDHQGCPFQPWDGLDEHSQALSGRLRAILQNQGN
esBAF inh – inhibitors of esBAF chromatin remodeling in mouse ES cells. reporter increase, % at 12.5 µM. Bmi1-luciferase knock-in reporter, 24 h; 100% = twice the neutral-well signal. 350,000 tested, 2% active. AID 602393; in the data active = activation above about 40%;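 note: a rise in the Bmi1 reporter signal indicates esBAF inhibition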
Wnt bcat act – activators of Wnt/beta-catenin signaling; Wnt/beta-catenin reporter cell assay, activator, plate reader; AID 743398; 300,000 tested, 1.2% active; activation, % at 9.35 µM; in the data active = activation above about 30%, passing the limit was not always enough
A3G deaminase – blocks human APOBEC3G single-stranded DNA deamination; AID 493012; recombinant A3G, ssDNA deamination FAM/TAMRA fluorescence; 330,000 tested, 0.28% active; inhibition, % at 20 µM;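 active = inhibition of at least 40% at 20 µM, with no more than 30% in the related APOBEC3A deaminase screen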
Target sequence (Q9HC16 whole entry, looked up): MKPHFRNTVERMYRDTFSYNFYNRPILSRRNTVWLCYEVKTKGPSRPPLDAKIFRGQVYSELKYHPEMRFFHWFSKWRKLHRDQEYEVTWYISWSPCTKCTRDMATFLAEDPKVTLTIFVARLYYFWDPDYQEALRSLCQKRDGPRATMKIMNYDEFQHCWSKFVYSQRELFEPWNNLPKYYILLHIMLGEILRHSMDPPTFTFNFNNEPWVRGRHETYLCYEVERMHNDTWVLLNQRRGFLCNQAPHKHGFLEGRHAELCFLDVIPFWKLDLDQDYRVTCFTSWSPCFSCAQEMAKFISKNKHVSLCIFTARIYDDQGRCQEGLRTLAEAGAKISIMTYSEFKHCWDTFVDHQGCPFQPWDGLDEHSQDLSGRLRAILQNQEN
APOBEC3G confirm – confirmation of human APOBEC3G DNA deaminase inhibitors; 890 tested, 72% active; shares compounds with A3G deaminase; inhibition, % at 20 µM; recombinant A3G ssDNA deaminase, UDG/FAM-TAMRA fluorescence; AID 493152;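 active = inhibition reaching a set limit in any replicate at 20 µM, the limit being 80% of the first screen's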
UDG A3G counter – E. coli UDG inhibition in APOBEC3G counter-screen | 710 tested, under 10 active | shares compounds with A3G deaminase | UDG counterscreen, FAM/TAMRA oligo fluorescence | inhibition, % at 20 µM;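 active = compounds giving 40% or more inhibition at 20 µM in any one of the three replicates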;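 note: inhibitors lower the FAM signal released by uracil excision and alkaline cleavage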
Hits are given with their value; i = inactive; ? = inconclusive; nt = not tested or not shown.

SMILES | MITF TRPM1 HTS | PHOSPHO1 block | APOBEC3A inh | esBAF inh | Wnt bcat act | A3G deaminase | APOBEC3G confirm | UDG A3G counter
Cc1cc(C(=O)O)ccc1-n1c(C)cc(C=C2C(=O)c3ccccc3C2=O)c1C | i | i | i | i | i | 51.1 | i | nt
C[C@@H]1CN([C@H](C)CO)S(=O)(=O)c2ccc(C#Cc3ccccc3F)cc2O[C@H]1CN(C)C(=O)Cc1ccncc1 | nt | nt | nt | i | nt | nt | nt | nt
CC(C)COCC(O)CCC(=O)NNC(=S)Nc1ccccc1 (stereo not drawn) | i | i | i | nt | i | i | nt | nt
C/C(NC(=O)c1ccccc1F)=C1\C(=O)C[C@@H]2[C@H]1C2(C)C | nt | i | i | ? | i | i | nt | nt
O=C(NNc1ccc(O)cc1)c1ccc(Br)cc1 | i | i | i | i | i | 53 | i | i
CCOC(=O)c1sc(N)c(C(=O)Nc2ccccc2OC)c1C | i | i | i | nt | i | 51 | 67 | i
S=c1[nH]nc(-c2ccccn2)n1/N=C/c1cccc2ccccc12 | i | 78 | i | nt | i | 66 | 70 | i
NNc1cc(C(=O)O)ccc1Cl | i | i | i | nt | i | 40 | i | i
Cc1ccc(-n2c(N)c(C(=O)NCc3ccco3)sc2=S)cc1 | i | i | i | i | i | i | nt | nt
N#C/C(=C(/O)COc1ccc(Cl)cc1)c1nc2ccccc2s1 | i | i | i | nt | i | 57 | i | i
COc1cc(C(=S)N2CCCC2)ccc1O | i | i | i | i | nt | i | nt | nt
CC(/C=N/n1c(-c2ccccn2)n[nH]c1=S)=C\c1ccccc1 | nt | i | i | nt | i | 51 | 37 | i
COc1ccc(NC(=O)N(C)C[C@H]2Oc3ccc(NC(=O)Nc4ccc(C(F)(F)F)cc4)cc3C(=O)N([C@@H](C)CO)C[C@@H]2C)cc1 | nt | nt | nt | i | nt | nt | nt | nt
Cc1occc1C(=O)NCc1ccc(C(=O)O)o1 | i | i | i | i | nt | i | nt | nt
O=C(Nc1ccc(Br)cc1)c1cc([N+](=O)[O-])cc([N+](=O)[O-])c1 | i | i | i | i | i | i | nt | nt
c1ccc(CCc2nn3c(Cn4nnc5ccccc54)nnc3s2)cc1 | nt | i | i | i | i | i | nt | nt
C[C@@H]1CN([C@@H](C)CO)C(=O)c2cc(NC(=O)C3CCCCC3)ccc2O[C@@H]1CN(C)Cc1ccccc1 | nt | nt | nt | i | nt | nt | nt | nt
COC(=O)C[C@@H]1C[C@H]2c3cc(NS(=O)(=O)c4ccc(OC)cc4)ccc3O[C@H]2[C@@H](CO)O1 | nt | nt | nt | i | nt | nt | nt | nt
Cc1cc(O)c(/C=N/Nc2ccccc2Cl)c(=O)o1 | i | i | i | i | nt | 47 | i | i
C[C@@H]1CN([C@H](C)CO)C(=O)c2cc(NC(=O)c3ccncc3)ccc2O[C@@H](C)CCCCO[C@@H]1CN(C)Cc1ccc2c(c1)OCO2 | nt | nt | nt | i | nt | nt | nt | nt
NC(Cc1ccccc1)C(=O)N1CCCCC1 (stereo not drawn) | i | i | i | i | i | i | nt | nt
O=S(=O)(c1ccc(=S)[nH]c1)N1CCOCC1 | i | nt | i | i | i | 44 | 73 | i
O=C(C[C@@H]1CC[C@H]2[C@@H](COC[C@@H](O)CN2C(=O)c2ccccn2)O1)NC1CCC1 | nt | nt | nt | i | nt | nt | nt | nt
C[C@H](CO)N1C[C@H](C)[C@@H](CN(C)C(=O)c2ccc3c(c2)OCO3)Oc2ncc(/C=C/c3ccccc3)cc2C1=O | nt | nt | nt | i | nt | nt | nt | nt
O=C(N/N=C/C=C\c1ccco1)c1ccccn1 | i | i | i | nt | i | i | nt | nt
SMILES | MITF TRPM1 HTS | PHOSPHO1 block | APOBEC3A inh | esBAF inh | Wnt bcat act | A3G deaminase | APOBEC3G confirm | UDG A3G counter
O=C(Nc1nccs1)c1ccc2ccccc2c1 | i | i | i | i | i | i | nt | nt
Cc1ccc(/C=N/NC(=O)c2ccc(Br)o2)s1 | i | i | i | nt | ? | 59.3 | i | i
C[C@@H]1CCCCO[C@@H](CN(C)Cc2ccc(C(=O)O)cc2)[C@@H](C)CN([C@@H](C)CO)C(=O)c2cc(NC(=O)c3ccccc3)ccc2O1 | nt | nt | nt | i | nt | nt | nt | nt
CC1(C)OC(=O)C(=Cc2ccc(-c3ccc(S(N)(=O)=O)cc3)o2)C(=O)O1 | i | i | i | i | i | 40 | 47 | nt
CC1CCC2(CC1)NC(=S)N(c1ccccc1)N2 (stereo not drawn) | i | 99.8 | i | nt | i | 61.2 | 23.4 | i
C[C@@H]1CN([C@@H](C)CO)C(=O)Cc2cc(NC(=O)Cc3cn(C)c4ccccc34)ccc2O[C@@H]1CN(C)S(=O)(=O)c1cn(C)cn1 | nt | nt | nt | i | nt | nt | nt | nt
COc1ccc2nc(NC(=S)N(C)C)sc2c1 | i | 95 | i | i | nt | 61 | 69 | i
CCCCn1c(-c2ccco2)n[nH]c1=S | i | i | i | nt | i | 63 | 66 | i
CCOC(=O)CSc1n[nH]c(=S)s1 | nt | 60 | i | nt | i | 87 | 72 | i
N/C(=N\c1nc2ccccc2o1)NC(=O)c1ccccc1 | i | i | i | nt | nt | 61 | i | i
Cc1csc(SCC(=O)Nc2sc3c(c2C#N)CCC3)n1 | i | i | i | i | nt | 42 | i | nt
CC(=O)c1sc2nsc(SCCN3CCOCC3)c2c1N | nt | 86 | i | nt | i | 62 | 59 | i
COCCCNC(=S)NNC(=S)Nc1ccccc1 | nt | i | i | nt | 42 | 42 | 72 | i
CC(C)n1c(=S)[nH]c2scc(-c3cccs3)c2c1=O | i | i | i | i | i | i | nt | nt
CCc1c(C)[nH]c2ccc(OC)cc2c1=S | i | i | i | i | i | 44 | i | i
CC(C)n1cc(CN2CCC(n3nccc3NC(=O)Cc3ccccc3)CC2)cn1 | i | i | i | nt | i | 71.1 | i | nt
C[C@@H]1CN([C@H](C)CO)C(=O)c2cc(C#Cc3cccc(F)c3)cnc2O[C@@H]1CN(C)Cc1ccccn1 | nt | nt | nt | i | nt | nt | nt | nt
COc1cccc(Nc2n[nH]c(=S)s2)c1 | i | i | i | nt | nt | 58 | 63 | i
O=C(Nc1ncc(Cc2cccc(Cl)c2)s1)C1=NCCN1 | i | i | i | i | i | i | nt | nt
COc1ccc(CN(C)C[C@@H]2Oc3ccc(NC(=O)Cn4cnnn4)cc3CC(=O)N([C@@H](C)CO)C[C@H]2C)cc1 | nt | nt | nt | i | nt | nt | nt | nt
Cc1ccc(S(=O)(=O)N(C)C[C@H]2OCCCC[C@H](C)Oc3ccc(NC(=O)CCC(F)(F)F)cc3C(=O)N([C@H](C)CO)C[C@H]2C)cc1 | nt | nt | nt | i | nt | nt | nt | nt
C[C@H](NC(=O)C[C@@H]1C[C@H]2c3cc(NC(=O)CC4CC4)ccc3O[C@H]2[C@@H](CO)O1)c1ccccc1 | nt | nt | nt | i | nt | nt | nt | nt
C=C(C)C(=O)Nc1cccc(C2=NOC3(C2)C[C@H](C(N)=O)N(C(=O)CC#N)C3)c1 (stereo partly drawn) | nt | i | i | nt | nt | 74.2 | 73.2 | nt
CCOC(=O)CSc1nc2c(sc(=S)n2-c2ccccc2)c(=O)n1-c1ccc(OC)cc1OC | i | i | i | i | i | 41 | 28 | i
C=C(C)C(=O)Nc1cccc(C2=NOC3(C2)C[C@H](C(N)=O)N(C(=O)c2ccccc2C(=O)c2ccccc2)C3)c1 (stereo partly drawn) | i | i | i | i | i | 83 | 88 | i
S=c1[nH]nc(-c2ccccn2)n1/N=C/c1cccs1 | i | i | i | nt | i | i | nt | nt
O=C(CSc1nnc(-c2ccccc2)n1Cc1ccco1)Nc1ccc2c(c1)OCCO2 | i | i | i | i | nt | i | nt | nt
CCOC(=O)C1CCCN(c2ncnc3c2cnn3-c2cccc(C)c2)C1 (stereo not drawn) | i | i | i | i | nt | i | nt | nt
COc1cc(/C=N/n2c(-c3n[nH]c4c3CCC4)n[nH]c2=S)cc(OC)c1O | i | i | i | i | i | 54 | 68 | i

Compound activity deposited in PubChem BioAssay by several laboratories.
